# Bioassay records (PubChem BioAssay)
# Many of the other results were omitted from the sample, so hits are more common in it than they were.
# HT1080 IDH1KD tx = HT-1080 IDH1 knockdown cell toxicity (counter line); HT-1080 IDH1 knockdown viability, ATP luminescence, 48 h; Potency, µM (doses to about 46.1 µM), for inactives: at the top dose activity, negative = toxicity, hits mostly cytotoxic; 2% of 360,000 active;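 also: potency is read from the fitted curve at half-maximal effect; 0% = DMSO wells and -100% = cell-free medium wells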
#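 CellTiter-Glo luminescence after 48 h compound exposure at 37 degrees C of IDH1-knockdown HT-1080 cells in 5% FBS RPMI. %Activity scaled between DMSO wells and cell-free media wells, with curves fitted and assigned curve classes.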
# TDP1 cell CPT = growth inhibition of DT40 Tdp1-/-;hTDP1 cells with camptothecin (screen for TDP1 inhibitors); chicken DT40 Tdp1-/-;hTDP1 cells + 20 nM CPT, ATP luminescence, 48 h; 12% of 420,000 active; Potency, µM (series often up to 46.2 µM), for inactives: at the top dose activity change, negative = growth inhibition, usual class: inhibitors; also: potency is read from the fitted curve at half-maximal effect; nearly all actives have a fitted effect of over 55% in size
#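 Cell growth measured by CellTiter-Glo luminescence after a minimum 48 h, 37 C compound exposure with 20 nM CPT in Tdp1-knockout DT40 cells stably expressing hTDP1, seeded 400/well; qHTS titration format.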
# TDP1 cell noCPT = qHTS for Inhibitors of human tyrosyl-DNA phosphodiesterase 1 (TDP1): qHTS in cells in absence of CPT | DT40 Tdp1-/- hTDP1 cells, no CPT, ATP luminescence, 48 h | Potency, µM (highest dose often 46.2 µM), for the others: at the top dose activity change, negative = growth inhibition, usual class: inhibitors | 15% of 420,000 active; also: potency is read from the fitted curve at half-maximal effect; nearly all actives have a fitted effect of over 55% in size
#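 Growth kinetics read by CellTiter-Glo luminescence after ≥48 hr at 37 °C. Cells: DT40 Tdp1-/- stably carrying human TDP1, 400 per well, compound exposure in the absence of CPT (DMSO vehicle).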
# ALOX12 inh = inhibitors of human 12S-lipoxygenase ALOX12. 1.1% of 580,000 active. purified 12hLO, xylenol orange hydroperoxide absorbance. Potency, µM (series often up to 108 µM), for the others: at the highest dose activity change, negative = inhibition, most hits filed as inhibitors. P18054; also: potency is read from the fitted curve at half-maximal effect
# Target sequence (P18054 whole entry, looked up): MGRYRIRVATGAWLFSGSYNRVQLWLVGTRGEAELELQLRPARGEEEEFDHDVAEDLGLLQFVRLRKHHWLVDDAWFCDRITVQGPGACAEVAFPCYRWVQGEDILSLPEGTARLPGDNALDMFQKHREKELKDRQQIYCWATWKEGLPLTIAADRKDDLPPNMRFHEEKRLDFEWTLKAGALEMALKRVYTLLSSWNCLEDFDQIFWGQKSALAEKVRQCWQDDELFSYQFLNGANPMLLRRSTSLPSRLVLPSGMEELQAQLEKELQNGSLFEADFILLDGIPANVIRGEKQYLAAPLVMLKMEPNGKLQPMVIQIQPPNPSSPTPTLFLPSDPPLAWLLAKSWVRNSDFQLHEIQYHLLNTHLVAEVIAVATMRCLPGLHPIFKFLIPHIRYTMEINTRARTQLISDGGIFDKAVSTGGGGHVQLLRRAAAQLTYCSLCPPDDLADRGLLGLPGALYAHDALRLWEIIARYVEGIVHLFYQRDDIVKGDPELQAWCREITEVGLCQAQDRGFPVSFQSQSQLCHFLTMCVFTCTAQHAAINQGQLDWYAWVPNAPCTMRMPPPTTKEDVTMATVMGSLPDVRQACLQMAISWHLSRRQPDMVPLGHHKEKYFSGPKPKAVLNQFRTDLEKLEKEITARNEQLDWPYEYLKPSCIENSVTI
#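 Hydroperoxide product was detected by ferrous iron/xylenol orange as the 573 to 405 nm absorbance ratio. Arachidonic acid at 40 uM (final) was turned over for 30 min at room temperature by 150 nM human 12hLO, pH 7.0 Hepes buffer, after 15 min compound preincubation.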
# IL1B secr inh = blocks inflammasome-driven IL-1 beta release. THP-1 LPS/ATP IL-1B secretion, AlphaLISA, 16 h; hits give low values. activity change, % at 57.5 µM. 4.7% of 360,000 active; in the data active = activity change below about -50%; inconclusive = mostly about -30% to -49%
#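 Secreted IL-1B measured by AlphaLISA bead assay after 16 h compound exposure of THP-1 cells; compounds (final up to 57.5 uM) added 1 h before LPS (250 ng/mL) and ATP (1.25 mM) stimulation; lower signal means less secretion.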
# HT1080-NT tox = kills 2HG-producing HT-1080-NT fibrosarcoma cells; Potency, µM (titrated, usually from 46.1 µM), inactives show at the top dose activity, negative = less viability, hits mostly cytotoxic; HT-1080-NT fibrosarcoma viability, CellTiter-Glo ATP luminescence, 48 h; 1.6% of 360,000 active;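 also: NT is the 2HG producing partner of a matched IDH1 knockdown line; potency is read from the fitted curve at half-maximal effect; 0% = DMSO-treated cells and -100% = media-only wells without cells; nearly all actives have a fitted effect of over 55% in size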
#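 Read-out is CellTiter-Glo luminescence after 10 minutes at room temperature, following 48 hours' compound treatment of HT-1080-NT cells (750 cells/well, RPMI, 5% FBS, 37 degrees C).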
# * = called active by the depositor; u = inconclusive; x = not tested or not shown; [ ] = remark or other dose. Unless noted, calls follow the shape of the dose curve; as a rule, active = well fitted curve in the direction sought with a large enough effect; inconclusive = small, poorly fitted or top-dose-only effect, or another doubt; inactive = no such curve, though single readings can be large; an effect the other way counts as inactive or inconclusive. Unless noted, % is scaled to controls: 0 for no effect and ±100 for the full control effect.
SMILES,HT1080 IDH1KD tx,TDP1 cell CPT,TDP1 cell noCPT,ALOX12 inh,IL1B secr inh,HT1080-NT tox
N=c1c2c(ncn1CCCO)Oc1c(ccc3ccccc13)C2c1ccccc1 (stereo not drawn),-29.6%,u,u,u,-28.4,u
COc1ccc(-c2csc(=Nc3ccccc3)n2CCO)cc1,-23.0%,u,u,u,-24.0,-22.2%
COc1ccc(OC)c(NC(=O)c2c(NCc3ccc(C)o3)sc3c2CCCCC3)c1,x,6.51µM*,7.31µM*,u,x,x
CC(C)(C)c1ccccc1,x,x,x,-4.2%[176 µM],x,x
CN(C)CCNC(=O)c1cccc2nc3cccc(F)c3nc12,7.31µM*,0.082µM*,0.259µM*,-24.1%,-116.2*,u
Cc1ccc(C(CNC(=O)c2cc(=O)c3cc(Br)ccc3o2)N2CCCCC2)o1 (stereo not drawn),x,x,x,-23.9%,x,x
Cc1ccc2c(C)c(C(=O)N3C[C@@H](CN4CCC(O)CC4)[C@@H](CO)C3)oc2c1,x,x,x,50.6%,x,x
O=C(O)c1cn(-c2ccc(F)cc2)c2cc(N3CCNCC3)c(F)cc2c1=O,-1.7%,u,16.4µM*,21.1%,-12.8,-8.7%
COC(=O)[C@@H](C)NC(=O)[C@H]1CN(C(=O)c2ccc(N(C)C)cc2)CCN1S(C)(=O)=O,x,x,x,20.7%,x,x
Cc1ccc(C(=O)N2CCN(c3cccc(C)c3C)CC2)o1,u,16.4µM*,u,u,10.6,u
CCCCCCc1cc2cc(-c3nnc(-c4cc(OC)c(OC)c(OC)c4)o3)c(=O)oc2cc1O,-9.0%,u,23.1µM*,x,39.5,-2.5%
COC(=O)c1ccc(C(=O)Nc2ccc(F)cc2)cc1,-12.3%,10.3µM*,8.2µM*,0.0%,10.7,-16.0%
O=C1CC(=C2c3ccccc3-c3ccccc32)C(=O)N1CCCCN1CCN(c2ccccc2)CC1,u,18.4µM*,16.4µM*,x,-25.7,u
Cc1ccc(-c2nc(N/N=C/c3ccncc3)c3ccccc3n2)cc1,10µM*,20.6µM*,18.4µM*,-1.2%,0.0,11.2µM*
COc1ccc(/C=N\NC(=O)c2c(C)nc3ccc(Br)cn23)cc1,0.581µM*,0.581µM*,0.731µM*,-3.0%,74.6,u
CCCn1c2ccccc2c2cnn(CC(=O)NCCCN(CC)c3ccccc3)c(=O)c21,x,u,u,-3.9%,x,x
Cc1nc(-c2cccc(N3CC(C(=O)Nc4cccc(C(F)(F)F)c4)CC3=O)c2)no1 (stereo not drawn),x,x,x,-27.3%,x,x
CCOc1ccc(C(=O)NCCc2sc(-c3ccc(C)cc3)nc2C)cc1,x,23.1µM*,u,-17.4%,x,x
CC(C#N)OC(=O)c1cc(-c2cccs2)nc2ccccc12 (stereo not drawn),x,x,x,-13.5%,x,x
CC(C)(C(=O)NCC(c1ccccc1)N1CCCC1)c1ccccc1 (stereo not drawn),x,x,x,-1.2%,x,x
Cn1c(SCC(=O)c2cc(Cl)c(Cl)s2)nnc1-c1ccco1,1.0%,4.6%,-29.6%,0.0%,x,-1.2%
CCOc1cccc(CN(C)C2CCc3nn(CC4CC4)c(=O)n3CC2)c1 (stereo not drawn),x,x,x,95.1%,x,x
CC(=O)N1CCSc2ccc(S(=O)(=O)NCCc3ccc(Cl)cc3)cc21,u,16.4µM*,u,-11.8%,9.3,0.6%
O=C(c1ccc(Cn2ccc([N+](=O)[O-])n2)cc1)N1CCN(Cc2ccccc2)CC1,5.6%,4.0%,u,-4.6%,-19.4,-15.9%
COCCN1C(=O)c2ccccc2C(C(=O)Nc2ccc(NC(C)=O)cc2)C12CCCC2 (stereo not drawn),x,x,x,25.2%,x,x
SMILES,HT1080 IDH1KD tx,TDP1 cell CPT,TDP1 cell noCPT,ALOX12 inh,IL1B secr inh,HT1080-NT tox
CN(C)C(C(=O)NC1CCCCC1)c1ccc(Cl)cc1 (stereo not drawn),-3.7%,-24.4%,u,-25.4%,-5.4,-9.9%
CCCn1c(CCC(=O)Nc2cc(OC)cc(OC)c2)nc2cccnc21,x,u,23.1µM*,-2.1%,x,x
CC(C)(C)c1cc(Cl)ccc1OCCOCCN1CCCC1,18.4µM*,u,13µM*,u,-74.6*,14.6µM*
CCOc1ccc(S(=O)(=O)NCc2ccccc2Cl)cc1C(N)=O,-8.6%,u,u,12.5%,-58.4*,2.0%
CCCn1cc(S(=O)(=O)c2ccc(C)cc2)c(=O)c2cc(F)c(N3CCCC3)cc21,x,u,-26.5%,u,x,x
COc1ccc(C2c3ccc4ccccc4c3Oc3ncn(CCO)c(=N)c32)cc1 (stereo not drawn),11.6µM*,u,25.9µM*,x,-100.4*,u
O=C(Cn1ncc2c3ccccc3n(Cc3ccccc3F)c2c1=O)NCCCc1ccccc1,x,u,18.4µM*,-17.3%,x,x
O=C(NCc1ccccc1)C1C(c2ccc3c(c2)OCO3)=Nc2ccccc2N1C(=O)c1ccccc1 (stereo not drawn),-23.8%,23.1µM*,14.6µM*,-4.9%,-0.8,-18.4%
COc1ccc2c(c1)[C@H]1[C@H](CO2)[C@H](c2ccccc2)[C@]2(C)C(=O)Nc3ccc(Br)cc3C(=O)N12,-10.3%,16.4µM*,u,-21.5%,u,-0.1%
CC(C)(C)OC(=O)N1CCC(c2c(C(=O)N3CCCCC3)cnn2-c2cccc(F)c2)CC1,x,3.5%,-6.1%,-15.7%,x,x
CCC(NC(=O)c1ccc[n+]([O-])c1)c1ccc(C)cc1 (stereo not drawn),x,x,x,-4.8%,x,x
Cc1cccc(OCC(=O)Nc2cccc(OCc3cc(=O)n4cccc(C)c4n3)c2)c1,x,20.6µM*,14.6µM*,-1.5%,x,x
N#Cc1cc(-c2ccccc2)nc(Oc2ccccc2)n1,3.2%,u,18.4µM*,-8.3%,u,-9.5%
CC1CCCN(C(=O)c2cc(-c3cccs3)nc3ccccc23)C1 (stereo not drawn),-24.9%,u,23.1µM*,0.9%,-20.6,-19.9%
